Measurements reported in the supplement of paper PMC12494721.
Counter-ions that a name gives are not always drawn.

Columns and labels:
Conditions in all cases: 20 µM; incubation time: 27 h, anaerobic, 37 °C;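 for the amine columns active = adjusted P below 0.05 in both replicates with a change the same way and a mean fold change under 0.8 or over 1.25; inactive = the rest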
[1] = tested on: Clostridium sporogenes DSM 1664; assay: growth (OD595) fold change vs plate DMSO controls (fold change (ratio)); higher = more growth
Outline: (§1)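 After 27 h at 37 °C under anaerobic conditions, 96-well cultures in mGAM were shaken and read at 595 nm. The readings were blank-subtracted, corrected for compound background using 20 µM compound solutions in water, and converted to OD with a calibration factor of 5. Growth is defined as the fold change over the median of DMSO controls on each plate. Fold changes above 1.5 were set to NA, and each value is the mean of 2 biological replicates.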

Escherichia coli IAI1 [2] = assay: as above
Outline: as §1

[3] = tested on: Klebsiella aerogenes DSM 30053; assay: as above
Outline: as §1

[4] = tested on: Ruminococcus gnavus DSM 108212; assay: as above
Outline: as §1

[5] = tested on: Klebsiella aerogenes DSM 30053; assay: fold change of Histamine concentration vs plate DMSO controls (fold change (ratio)); higher = more amine produced, active = hit call of the paper (significant change in both replicates, either direction)
Outline: (§2)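 Amines were quantified by LC–triple-quadrupole MS in dynamic MRM mode against external calibration curves, with drift correction within each batch. The samples were whole anaerobic mGAM cultures of four gut bacterial strains, grown for 27 h at 37 °C in 80 µL wells and extracted with cold acetonitrile/methanol with 0.1% formic acid, then centrifuged. Values are reported as fold change over DMSO controls on the same plate. The mean of 2 biological replicates is given.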

[6] = tested on: Clostridium sporogenes DSM 1664; assay: fold change of Tryptamine concentration vs plate DMSO controls (fold change (ratio)); higher = more amine produced, active = hit call of the paper (significant change in both replicates, either direction)
Outline: as §2

[7] = tested on: Ruminococcus gnavus DSM 108212; assay: as above
Outline: as §2

Escherichia coli IAI1 [8] = assay: fold change of Putrescine concentration vs plate DMSO controls (fold change (ratio)); higher = more amine produced, active = hit call of the paper (significant change in both replicates, either direction)
Outline: as §2

[9] = tested on: Klebsiella aerogenes DSM 30053; assay: as above
Outline: as §2

Escherichia coli IAI1 [10] = assay: fold change of Cadaverine concentration vs plate DMSO controls (fold change (ratio)); higher = more amine produced, active = hit call of the paper (significant change in both replicates, either direction)
Outline: as §2

[11] = tested on: Klebsiella aerogenes DSM 30053; assay: as above
Outline: as §2

[12] = tested on: Ruminococcus gnavus DSM 108212; assay: fold change of 2-Phenylethylamine concentration vs plate DMSO controls (fold change (ratio)); higher = more amine produced, active = hit call of the paper (significant change in both replicates, either direction)
Outline: as §2

Q: Which growth [1] does the source give for `Cc1cc(C)nc(Nc2ccccc2)n1` here?
A: Its growth is 0.995.

Q: And the growth (Escherichia coli IAI1 [2])?
A: The growth was 1.06.

Q: What about the growth [3] of the same molecule?
A: The growth was 0.999.

Q: What about the growth [4] of the same molecule?
A: Its growth is 1.01.

Q: What about the “fold change of Histamine concentration” value [5] of the same molecule?
A: Its value is 0.986 (inactive).

Q: And the “fold change of Tryptamine concentration” value [6]?
A: Its value is 1 (inactive).

Q: What about the “fold change of Tryptamine concentration” value [7] of the same molecule?
A: The value was 1 (inactive).

Q: And the “fold change of Putrescine concentration” value (Escherichia coli IAI1 [8])?
A: The value was 1.05 (inactive).

Q: What about the “fold change of Putrescine concentration” value [9] of the same molecule?
A: The value was 1.02 (inactive).

Q: What about the “fold change of Cadaverine concentration” value (Escherichia coli IAI1 [10]) of the same molecule?
A: Its value is 1.05 (inactive).

Q: And the “fold change of Cadaverine concentration” value [11]?
A: Its value is 1.02 (inactive).

Q: And the “fold change of 2-Phenylethylamine concentration” value [12]?
A: Its value is 1.04 (inactive).

Q: `C[C@]12CCC(=O)C=C1C=C[C@@H]1[C@@H]2CC[C@@]2(C)[C@H]1CC[C@@]2(O)CCC(=O)O` [Canrenoic acid potassium salt] was tested. Which growth [1] did it give?
A: Its growth is 1.1.

Q: And the growth (Escherichia coli IAI1 [2])?
A: Its growth is 1.

Q: What about the growth [3] of the same molecule?
A: Its growth is 1.02.

Q: And the growth [4]?
A: Its growth is 0.902.

Q: And the “fold change of Histamine concentration” value [5]?
A: The value was 0.964 (inactive).

Q: What about the “fold change of Tryptamine concentration” value [6] of the same molecule?
A: The value was 1.05 (inactive).

Q: What about the “fold change of Tryptamine concentration” value [7] of the same molecule?
A: Its value is 1.06 (inactive).

Q: What about the “fold change of Putrescine concentration” value (Escherichia coli IAI1 [8]) of the same molecule?
A: Its value is 1.02 (inactive).

Q: What about the “fold change of Putrescine concentration” value [9] of the same molecule?
A: The value was 0.98 (inactive).

Q: What about the “fold change of Cadaverine concentration” value (Escherichia coli IAI1 [10]) of the same molecule?
A: Its value is 0.997 (inactive).

Q: What about the “fold change of Cadaverine concentration” value [11] of the same molecule?
A: The value was 0.996 (inactive).

Q: What about the “fold change of 2-Phenylethylamine concentration” value [12] of the same molecule?
A: Its value is 1.09 (inactive).

Q: For `CN1[C@@H]2CC[C@H]1C[C@@H](OC(=O)C(CO)c1ccccc1)C2` (stereo partly drawn) [Atropine sulfate monohydrate], which growth (Escherichia coli IAI1 [2]) is on record?
A: Its growth is 0.98.

Q: And the growth [4]?
A: Its growth is 0.986.

Q: And the “fold change of Histamine concentration” value [5]?
A: Its value is 1.03 (inactive).

Q: What about the “fold change of Tryptamine concentration” value [7] of the same molecule?
A: The value was 1.01 (inactive).

Q: What about the “fold change of Putrescine concentration” value (Escherichia coli IAI1 [8]) of the same molecule?
A: The value was 0.982 (inactive).

Q: And the “fold change of Putrescine concentration” value [9]?
A: The value was 1.02 (inactive).

Q: And the “fold change of Cadaverine concentration” value (Escherichia coli IAI1 [10])?
A: The value was 0.957 (inactive).

Q: And the “fold change of Cadaverine concentration” value [11]?
A: The value was 1.02 (inactive).

Q: What about the “fold change of 2-Phenylethylamine concentration” value [12] of the same molecule?
A: Its value is 1.01 (inactive).
